A selection: hits, their analogues and other compounds. The true share with any hit is near 1.6%.
PERK inhibitor: blocks human PERK kinase; Q9NZJ5; CHO PERK-DD fusion, SEAP luminescence translation reporter; inhibition, % at 5.6 µM; 220,000 tested, 0.17% active; AID 1416;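 active = inhibition above the mean inhibition of all tested compounds plus 3 SD, set separately per screening campaign, cut at about 2.9% in these data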;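 note: PERK kinase domain activated by AP20187 dimerizer at 100 nM; 0% = DMSO with dimerizer and 100% = rapamycin at 8.4 µM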
PABP1 MLLE inh: blocks PAM2 peptide binding to the PABP1 MLLE domain; 360,000 tested, 0.36% active; inhibition, % at 20 µM; P11940; AID 588489; GST-MLLE / FITC-PAM2 fluorescence polarization; in the data active = inhibition above about 35%, passing the limit was not always enough;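 note: plate controls were DMSO wells with GST-MLLE for no effect and wells lacking GST-MLLE protein for full effect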
eIF4E-4G inh: eIF4E/eIF4G interaction inhibition in translation initiation; 220,000 tested, 0.37% active; inhibition, % at 21.7 µM; TR-FRET eIF4E-eIF4GI(517-606) binding, 2 h; P63073+Q04637;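 active = inhibition above about 30%, limit read from the data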;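 note: 0% = full FRET control wells and 100% = background wells lacking eIF4GI fragment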
PABP FP inh: PABP-poly(A) binding inhibition. P11940. PABP-poly(A) RNA binding, fluorescence polarization. calls only at 35 µM. 290,000 tested, 1% active;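 note: calls also rest on retests at 20 µM and on dose response follow-up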
eIF4H FP inh: inhibitors of RNA binding by human eIF4H | Q15056 | eIF4H fluorescence polarization binding assay | inhibition, % at 35 µM | 290,000 tested, 0.94% active | AID 2012;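 note: calls also rest on retests at 20 µM and on dose response follow-up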
* = called active by the depositor; i = inactive; ? = inconclusive; . = no result shown; + = active, no number; [ ] = dose if it differs, or a comment. Unless noted, the rule behind the calls is not given here.

SMILES	PERK inhibitor	PABP1 MLLE inh	eIF4E-4G inh	PABP FP inh	eIF4H FP inh
COc1ccccc1-c1nc(-c2ccc(Br)cc2)no1	-0.9	1.5	0.0	i	-0.3
Cc1ccc(C(=O)/C=C/C(=O)O)cc1	0.6	44.5*	9.2	i	-1.2
C=CCc1cccc2cc(C(=O)Nc3ccc(S(=O)(=O)Nc4nnc(CC)s4)cc3)c(=O)oc12	1.2	16.1	20.1	+	67.2*
CSCc1ccc(C(=O)OCC(=O)NC2CCCC2)o1	.	-4.0	.	.	.
COc1cccc(-n2cnnc2SC(C)C(=O)NC2CCCC2)c1 (centres undefined)	.	8.1	.	.	.
Cc1ccc(N=Cc2ccc(O)cc2O)cc1F	-0.5	-0.3	20.9	+	53.5*
COC(=O)C1=C/C=C\CN(C(c2ccccc2)c2ccccc2)/C=C\1C(=O)OC	.	0.4	.	.	.
CC(=O)Nc1ccc(SCC(=O)NC(=O)c2ccccc2Br)cc1	.	43.8*	.	.	.
C1CCN(c2nc3nonc3nc2N2CCCCC2)CC1	-0.1	8.8	0.3	i	0.2
c1ccc(CSc2nc3ccccc3[nH]2)cc1	1.8	-12.0	-3.0	i	8.4
COc1ccc(C2=NN(C(=O)CCCC(=O)O)C(c3cn(-c4ccccc4)nc3-c3ccccc3)C2)cc1 (centres undefined)	0.5	-7.3	-4.6	i	73.6*
O=c1[nH]c(CN2CCCCC2)ccc1O	.	45.0*	.	.	.
O=C(NCCO)Nc1ccc2nc(-c3ccco3)c(-c3ccco3)nc2c1	0.3	.	61.7*	?	?
CC(=O)Nc1ccc(NC(=S)NC(=O)c2ccc([N+](=O)[O-])cc2)cc1	0.7	40.2*	1.1	i	3.0
COc1cccc(C2Nc3c(F)cc(Br)cc3C3C=CCC32)c1OC (centres undefined)	1.4	9.4	0.3	i	-10.8
C=CCn1c(-c2ccoc2)n[nH]c1=S	0.5	-11.7	65.2*	i	1.7
N#C/C(=N\Nc1ccc(S(=O)(=O)N2CCCCC2)cc1)C(N)=S	0.6	10.8	15.2	i	-4.7
COCCCn1c(-c2ccco2)nc2ccccc2c1=O	-0.6	0.6	1.1	i	3.6
CC1CCN(CCCNC(=O)c2coc3nc4ccccc4nc23)CC1	1.2	2.2	11.7	i	-2.2
O=C1C=C(c2cnc3ccccc3c2)C[C@@H](c2ccc3c(c2)OCO3)C1	.	3.7	.	.	.
O=C(O)c1ccc2c(c1)C(=O)N(CCc1ccccc1)C2=O	.	-9.5	.	i	5.4
N#Cc1c(NC(=O)CN2CCCCC2)sc2c1CCC2	-0.5	23.9	1.6	i	45.4*
Cc1cc(Br)cc2c1NC(=O)C2(O)CC(=O)c1ccco1 (centres undefined)	0.2	5.9	0.8	i	-3.6
Cc1ccc(CN2CCN(Cc3cccn3-c3ccccn3)CC2CCO)o1 (centres undefined)	0.8	13.8	-2.9	i	1.9
CCN1C(=O)C(C(=O)c2ccccc2)SC1=S (centres undefined)	0.6	38.1*	-4.0	i	20.0
SMILES	PERK inhibitor	PABP1 MLLE inh	eIF4E-4G inh	PABP FP inh	eIF4H FP inh
Cc1ccc(-n2sc3ccccc3c2=O)cc1S(=O)(=O)N1CCCCC1	0.8	8.0	31.7*	i	-3.2
O=C(CSc1ccccc1F)NC(=O)NCc1ccco1	0.7	-2.0	5.5	+	77.0*
N#CC(C#N)=Cc1cccn1-c1ccc(C(=O)O)cc1	-0.1	0.2	5.2	i	86.8*
Cc1cc(NS(=O)(=O)c2ccc(NC(=S)NC(=O)c3cccnc3)cc2)no1	0.5	31.4	4.0	i	-8.3
COC(=O)/C(C#N)=C/c1ccc(OC(=O)c2ccccn2)cc1	1.1	-75.4	7.8	i	6.0
O=C(/C=C/[C@H]1O[C@@H](n2ccc(=O)[nH]c2=O)[C@H](O)[C@@H]1O)NCCN1CCCC1	.	-0.8	.	.	.
COc1cc(CCC(=O)Nc2ccc(S(=O)(=O)NC3=NCCCCC3)cc2)cc(OC)c1OC	0.1	-79.7	1.6	i	+
COc1ccc(CCNC(=O)CCNC(=O)c2ccc(Br)cc2)cc1OC	-0.5	14.7	36.7*	i	-0.4
CCC(=O)NC(=S)Nc1ccc(NC(=O)c2ccc([N+](=O)[O-])cc2)cc1	0.7	13.4	55.8*[fluorescence artefact?]	i	-5.8
COC(=O)C1=C(C)N(Cc2ccccc2)C(=NCC(C)C)N[C@H]1c1ccccc1	.	.	.	+	94.4
O=C(OCc1cc(=O)n2c(n1)sc1ccccc12)c1ccc(O)cc1	-0.5	1.2	10.2	i	79.3*
CCOc1ccc(NC(=O)N(CCN(C)C)C(C)c2cccnc2)cc1 (centres undefined)	0.2	4.1	88.4*	i	-5.6
CCCC(=O)N1CCCC(c2cc(C(=O)NCc3cccnc3)no2)C1 (centres undefined)	.	-2.4	.	.	.
CCc1ccc(OCC(=O)NC(NC(=S)Nc2ccccc2OC)C(Cl)(Cl)Cl)cc1 (centres undefined)	0.0	23.1	1.2	+	77.5*
COc1ccc(-c2ccc(/C=N/N3C(=O)C4C5C=CC(C6CC56)C4C3=O)o2)c([N+](=O)[O-])c1 (centres undefined)	0.3	19.3	-2.6	+	63.5*
CC(C)[C@H](NC(=O)c1ccc(Cl)cc1Cl)C(=O)NNC(=O)c1ccco1	.	11.7	.	.	.
Cc1ccc(-c2cc(C(=O)OCC(=O)N(C)c3c(N)n(Cc4ccccc4)c(=O)[nH]c3=O)c3ccccc3n2)o1	.	16.5	.	.	.
O=C(COc1ccc(F)cc1Cl)Nc1cccc(S(=O)(=O)N2CCCC2)c1	.	5.0	.	.	.
CCc1ccc(-c2csc(NC(=O)C3=NN(c4ccccc4)C(=O)CC3)n2)cc1	0.0	-17.6	-0.5	i	+
S=C(NCCCN1CCOCC1)NC1CC1	0.7	24.1	-2.0	i	1.6
CCn1nc([N+](=O)[O-])c2c(-c3nc4ccccc4o3)c(N)n(CCCOC)c2c1=O	0.4	10.6	1.0	+	70.1*
Cc1cc(NC2CCCCC2)nc(N2CCOCC2)n1	0.1	-5.2	2.9	i	0.8
CCCSc1nc(C)c(-c2csc(C(C#N)=C3CCCC3)n2)cc1C#N	1.7	-26.8	9.9	+	59.0*
COc1c([N+](=O)[O-])cc(C(=O)NNC(=O)c2ccc(C)cc2)cc1[N+](=O)[O-]	.	-10.3	.	i	12.5
O=c1[nH]c2cc3c(cc2cc1CN(Cc1cccs1)Cc1nnnn1Cc1ccco1)OCCO3	-0.6	26.1	0.6	+	38.3*
SMILES	PERK inhibitor	PABP1 MLLE inh	eIF4E-4G inh	PABP FP inh	eIF4H FP inh
O=c1[nH]c2cc3c(cc2cc1CN(Cc1cccnc1)Cc1nnnn1Cc1ccco1)OCCO3	-1.1	-13.8	2.1	+	70.9*
CN1CCc2cccc3c2[C@@H]1Cc1ccc(O)c(O)c1-3	-0.4	45.7*	25.7	i	25.5
Cc1ccc(F)c(S(=O)(=O)NC(=O)C2(C)CCN2C(=O)c2sccc2C)c1 (centres undefined)	.	-4.1	.	.	.
CC1=CC(C)(C)[N+](C)(C)c2ccc(C)cc21	1.2	-110.7	3.6	+	1.1
CN(CCc1ccccc1)C(=O)c1ccc(NC(=O)Cc2ccc(NC(=O)C3CCN(C(=O)c4ccccc4)CC3)cc2)cc1	.	4.9	.	.	.
O=C(CC1C(=O)NCCN1Cc1ccccc1)NCCCOc1cccnc1 (centres undefined)	.	3.1	.	i	15.1
COc1ccc2c(Cl)c(C(=O)N/N=C/c3ccc4c(c3)OCO4)sc2c1	1.6	-9.2	-41.7	i	-0.2

High-throughput results from PubChem.
